Test results: PubChem BioAssay AID1159580 (chemical genetic matrix, 2015)
Several values for one entry are separate records, joined by “and”; a condition that tells them apart may be missing. Equal values may be shown once. Hit rate of the full screen: of about 5,500 compounds, about 2,000 (36%) were called active. About 18% were inconclusive and are not listed. Cut-off read from the data, not from the text of the source: active = normalized growth mostly below about 0.91 (no sharp cut-off); inconclusive = no clear call, values can overlap the other calls; inactive = mostly above about 0.92. This is one part of the list.

Assay: chemical genetic growth profiling, strain panel (AID 1159580);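 note: tested at 20 µM; growth read once vehicle control cultures reached saturation at 30 °C; 1 = growth at the plate median or of vehicle wells; lower values mean less growth of the strain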
Details: S. cerevisiae deletion strains, growth OD

Measured: normalized growth

C[C@H]1C(=O)O[C@@H]2CCN3CC=C(COC(=O)[C@](C)(O)[C@]1(C)O)[C@H]23
inactive: locus YAL021C, strain ccr4, stronger effect = lower value 1 | locus YAL026C, strain drs2, stronger effect = lower value 0.991 | locus YAL030W, strain snc1, stronger effect = lower value 0.989 | locus YBL061C, strain skt5, stronger effect = lower value 0.995 | locus YBR009C, strain hhf1, stronger effect = lower value 0.993 | locus YBR021W, strain FUR4, stronger effect = lower value 0.978 | locus YBR023C, strain chs3, stronger effect = lower value 0.995 | locus YBR171W, strain sec66, stronger effect = lower value 0.987 | locus YBR229C, strain ROT2, stronger effect = lower value 0.989 | locus YBR231C, strain swc5, stronger effect = lower value 0.984 | locus YBR279W, strain paf1, stronger effect = lower value 0.99 | locus YCL011C, strain gbp2, stronger effect = lower value 0.997 | locus YCL016C, strain dcc1, stronger effect = lower value 0.999 | locus YCL029C, strain bik1, stronger effect = lower value 0.99 | locus YCL069W, strain vba3, stronger effect = lower value 0.995 | locus YCR088W, strain abp1, stronger effect = lower value 0.992 | locus YDL005C, strain med2, stronger effect = lower value 0.992 | locus YDL035C, strain GPR1, stronger effect = lower value 0.999 | locus YDL040C, strain nat1, stronger effect = lower value 0.991 | locus YDL074C, strain BRE1, stronger effect = lower value 1.02 | locus YDL101C, strain DUN1, stronger effect = lower value 0.99 | locus YDL134C, strain PPH21, stronger effect = lower value 0.968 | locus YDL185W, strain tfp1, stronger effect = lower value 0.984 | locus YDL192W, strain arf1, stronger effect = lower value 0.981 | locus YDR001C, strain nth1, stronger effect = lower value 0.99 | locus YDR069C, strain doa4, stronger effect = lower value 0.99 | locus YDR101C, strain arx1, stronger effect = lower value 0.994 | locus YDR137W, strain rgp1, stronger effect = lower value 0.972 | locus YDR159W, strain sac3, stronger effect = lower value 0.984 | locus YDR162C, strain NBP2, stronger effect = lower value 0.996 | locus YDR195W, strain ref2 0.945 | locus YDR297W, strain sur2, stronger effect = lower value 0.998 | locus YDR318W, strain mcm21, stronger effect = lower value 0.996 | locus YDR334W, strain swr1, stronger effect = lower value 0.995 | locus YDR335W, strain msn5, stronger effect = lower value 0.989 | locus YDR388W, stronger effect = lower value 0.997 | locus YDR392W, strain spt3, stronger effect = lower value 0.995 | locus YDR502C, strain sam2, stronger effect = lower value 0.99 | locus YEL003W, strain gim4, stronger effect = lower value 0.991 | locus YEL037C, strain rad23, stronger effect = lower value 0.996 | locus YEL061C, strain CIN8 (second series), stronger effect = lower value 0.99 | locus YEL061C, strain CIN8, stronger effect = lower value 0.995 | locus YER015W, strain faa2, stronger effect = lower value 0.998 | locus YER016W, strain bim1, stronger effect = lower value 0.989 | locus YER110C, stronger effect = lower value 0.986 | locus YER111C, strain swi4, stronger effect = lower value 0.969 | locus YER155C, strain BEM2 (second series), stronger effect = lower value 0.937 | locus YER155C, strain BEM2, stronger effect = lower value 0.988 | locus YER167W, strain BCK2, stronger effect = lower value 0.982 | locus YFR010W, strain ubp6, stronger effect = lower value 0.99 | locus YGL078C, strain dbp3, stronger effect = lower value 0.988 | locus YGL086W, strain mad1, stronger effect = lower value 1.01 | locus YGL167C, strain pmr1, stronger effect = lower value 0.994 | locus YGL173C, strain kem1, stronger effect = lower value 0.994 | locus YGL227W, strain vid30, stronger effect = lower value 0.982 | locus YGL240W, strain doc1, stronger effect = lower value 0.987 | locus YGL248W, strain PDE1, stronger effect = lower value 0.997 | locus YGL253W, strain hxk2, stronger effect = lower value 0.994 | locus YGR135W, strain pre9, stronger effect = lower value 0.987 | locus YGR229C, strain SMI1, stronger effect = lower value 1 | locus YGR252W, strain gcn5, stronger effect = lower value 0.98 | locus YHR013C, strain ard1, stronger effect = lower value 1 | locus YHR027C, strain rpn1, stronger effect = lower value 0.991 | locus YHR030C, strain SLT2, stronger effect = lower value 0.986 and 0.998 | locus YHR079C, strain IRE1 (second series), stronger effect = lower value 0.994 | locus YHR079C, strain IRE1, stronger effect = lower value 0.985 | locus YHR094C, strain hxt1, stronger effect = lower value 0.991 | locus YHR129C, strain ARP1, stronger effect = lower value 0.989 | locus YHR142W, strain chs7, stronger effect = lower value 1 | locus YHR200W, strain rpn10, stronger effect = lower value 0.991 | locus YIL066C, strain RNR3, stronger effect = lower value 0.992 | locus YIL073C, strain SPO22, stronger effect = lower value 0.969 | locus YIL125W, strain kgd1, stronger effect = lower value 0.995 | locus YIR030C, strain dcg1, stronger effect = lower value 0.99 | locus YJL092W, strain hpr5, stronger effect = lower value 0.97 | locus YJL095W, strain BCK1 (second series), stronger effect = lower value 0.984 | locus YJL095W, strain BCK1, stronger effect = lower value 1.02 and 1 | locus YJL115W, strain asf1, stronger effect = lower value 0.969 | locus YJL129C, strain trk1, stronger effect = lower value 0.968 | locus YJL134W, strain LCB3, stronger effect = lower value 0.994 | locus YJL154C, strain vps35, stronger effect = lower value 0.991 | locus YJL164C, strain tpk1, stronger effect = lower value 1.01 | locus YJL166W, strain qcr8, stronger effect = lower value 0.987 | locus YJL168C, strain set2, stronger effect = lower value 0.997 | locus YJL187C, strain SWE1 (second series), stronger effect = lower value 0.995 | locus YJL187C, strain SWE1, stronger effect = lower value 0.996 | locus YJR043C, strain POL32, stronger effect = lower value 1.01 | locus YJR066W, strain TOR1, stronger effect = lower value 0.944 | locus YKL009W, strain mrt4, stronger effect = lower value 0.983
